Screens from PubChem BioAssay.
KinaseGlo FLuc: Counterscreen for Luciferase (Kinase-Glo TM) Inhibition; Kinase-Glo luciferase, ATP luminescence, 8 min; AID 1379, 2008; Potency, µM (titrated, usually from 38.3 µM), for inactives: at the top dose activity change, negative = inhibition, hits mostly inhibitors; Luciferin 4-monooxygenase (Photuris pensylvanica), Q27757; 200,000 tested, 0.28% active; active = well fitted inhibition curve with a large enough effect; inconclusive = small, poorly fitted or top-dose-only effect; note: potency is the fitted concentration of half-maximal effect; nearly all actives have a fitted effect of over 60% in size
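Luminescence was the read-out, taken after 8-minute incubation at ambient temperature. Luciferase turned over luciferin with 10 uM ATP in imidazole pH 7.2 buffer containing KCl, MgCl2, Tween 20 and BSA.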
IMPase inh: qHTS Assay for Identifying the Cell-Membrane Permeable IMPase Inhibitors | 120,000 tested, under 10 active | inhibition (IP1 accumulation), % at 46.1 µM | AID 901, 2007 | CHO-M1 cells, IP1 accumulation, HTRF TR-FRET ratio; active = well fitted curve in the direction sought with a large enough effect in the signal ratio, not every such curve was filed as active; inconclusive = small, poorly fitted or top-dose-only effect, or a change in a side signal; inactive = no such curve, though single readings can be large or run the other way; the % refers to the signal ratio;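 note: cells stimulated with carbachol in lithium chloride buffer; plate controls were DMSO basal wells for no effect and reference inhibitor wells for full effect; higher means more IMPase inhibition seen as more IP1 and lower FRET ratio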
Target sequence (P97697 whole entry, looked up): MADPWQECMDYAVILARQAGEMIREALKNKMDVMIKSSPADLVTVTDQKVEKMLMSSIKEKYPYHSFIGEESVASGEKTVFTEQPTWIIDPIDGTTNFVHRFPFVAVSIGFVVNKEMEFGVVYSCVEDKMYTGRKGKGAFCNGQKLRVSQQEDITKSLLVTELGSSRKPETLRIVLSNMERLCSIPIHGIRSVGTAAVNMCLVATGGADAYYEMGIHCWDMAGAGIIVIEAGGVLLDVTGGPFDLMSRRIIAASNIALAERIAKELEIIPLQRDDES
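Carbachol-driven Gq signalling in CHO-M1 cells (2000/well) generates IP1. Compounds that block IMPase raise IP1 and so reduce the FRET signal from Eu-anti-IP1 and d2-IP1 after a 10 min room-temperature lysis.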
ALDH1A1 block: qHTS Assay for Inhibitors of Aldehyde Dehydrogenase 1 (ALDH1A1). Aldehyde dehydrogenase 1A1 (Homo sapiens), P00352. AID 1030, 2008. 220,000 tested, 7.3% active. Potency, µM (series often up to 75.3 µM), for the others: top-dose activity, negative = inhibition, most hits filed as inhibitors. Purified ALDH1A1, NADH fluorescence, propionaldehyde substrate;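 note: potency is the fitted concentration of half-maximal effect; plate controls were no enzyme wells and a reference inhibitor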
Target sequence (P00352 whole entry, looked up): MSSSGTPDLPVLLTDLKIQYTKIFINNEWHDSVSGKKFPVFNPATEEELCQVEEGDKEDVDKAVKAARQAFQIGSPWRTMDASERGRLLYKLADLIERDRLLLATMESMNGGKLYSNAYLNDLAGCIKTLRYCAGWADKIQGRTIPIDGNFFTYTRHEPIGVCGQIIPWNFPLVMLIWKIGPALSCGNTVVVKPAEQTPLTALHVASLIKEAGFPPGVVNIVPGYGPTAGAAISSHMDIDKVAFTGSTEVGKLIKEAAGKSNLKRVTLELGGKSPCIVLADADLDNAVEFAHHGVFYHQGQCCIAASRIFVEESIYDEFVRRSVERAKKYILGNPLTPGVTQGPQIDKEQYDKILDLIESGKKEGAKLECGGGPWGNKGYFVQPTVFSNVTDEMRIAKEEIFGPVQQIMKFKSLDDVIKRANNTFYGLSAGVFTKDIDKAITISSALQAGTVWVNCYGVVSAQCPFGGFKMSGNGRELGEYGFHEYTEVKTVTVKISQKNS
PNC inhibitor: High Content Assay for Compounds that inhibit the Assembly of the Perinucleolar Compartment; PC3M PTB-GFP, PNC prevalence imaging, 16 h; stronger effect = lower value; activity change (PNC), negative = inhibition, % at 10 µM; 140,000 tested, 3.1% active; AID 2417, 2010;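 active = readout at or below -70, meaning at least 70% loss of cells showing the perinucleolar compartment, a nuclear body marking cancer cells; inconclusive = readout between -30 and a set limit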;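 note: plate controls were DMSO wells for no effect and camptothecin positive control wells for full effect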
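Compounds are pinned in duplicate onto adhered PC3M cells stably expressing GFP-tagged PTB and incubated 16 h at 37 C. Cells are then fixed, nuclei stained with Hoechst, and PNC-positive cells counted.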
HPGD inh: qHTS Assay for Inhibitors of HPGD (15-Hydroxyprostaglandin Dehydrogenase). AID 894, 2007. 150,000 tested, 4.3% active. purified HPGD, NADH fluorescence kinetic, PGE2 substrate. Potency, µM, inactives show at the top dose activity change, negative = inhibition, usual class: inhibitors; note: potency is the fitted concentration of half-maximal effect
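NADH formation kinetics: reaction with 30 uM PGE2 and 1 mM NAD+ (final), 20 nM enzyme, Tris-HCl pH 8 with Tween 20, after 15 min compound preincubation at room temperature. Fluorescence change, last versus first of five reads.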
LMNA splice mod: qHTS Assay for Modulators of Lamin A Splicing; HeLa LMNA splicing GFP/RFP minigene ratio, 48 h; AID 1487, 2009; 200,000 tested, 0.01% active; Potency, µM (top dose mostly 46.1 µM), inactives show top-dose ratio change, negative = inhibition, most hits filed as inhibitors; active = well fitted inhibition curve with a large enough effect in the signal ratio, with a control signal flat, not every such curve was filed as active; inconclusive = small, poorly fitted or top-dose-only effect, or effect the other way, or a change in a side signal; the % refers to the signal ratio; note: potency is the fitted concentration of half-maximal effect
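S3 HeLa cells stably expressing lamin A-EGFP splicing minigene plus DsRed2, 600 cells/well, 48 h compound exposure at 37C. Laser-scanning cytometry; analysed as GFP (500-530 nm)/RFP (575-640 nm) total intensity ratio; 0.5% DMSO vehicle.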
* = called active by the depositor; ? = inconclusive; · = not tested or not shown; [ ] = another dose, or the depositor's remark. Hits are enriched below; roughly 10% of the tested compounds scored in any of these assays. Unless noted, calls come from the whole dose curve; as a rule, active = well fitted inhibition curve with a large enough effect (not every such curve was filed as active); inconclusive = small, poorly fitted or top-dose-only effect, or another doubt; inactive = no such curve, though single readings can be large or run the other way. Unless noted, % is set by controls: 0 for no effect and ±100 for the full control effect.

SMILES	KinaseGlo FLuc	IMPase inh	ALDH1A1 block	PNC inhibitor	HPGD inh	LMNA splice mod
Cc1cc(C)n(-c2nnc(Cl)c3ccccc23)n1	-8.0%	·	3.55µM*	·	·	·
CC1(C)CC(=O)C2=C(C1)OC(N)=C(C#N)C2c1ccsc1 (centres undefined)	-2.8%	-0.7	25.1µM*	?	-10.0%	-6.5%
S=c1[nH]nc(COc2ccccc2)n1/N=C/c1cccnc1	-0.8%	·	-12.5%	27.1	14.1µM*	-3.6%
CCOC(=O)CSc1nc2c(sc3ccccc32)c(=O)n1Cc1ccc(OC)cc1	·	·	·	·	·	11.3%[46 µM]
O=C(COC(=O)c1cccc(Cl)c1Cl)NCCN1C(=O)CSC1=O	0.4%	·	0.3%	-20.9	-10.8%	0.6%
O=S(=O)(c1ccccc1)c1nc(-c2ccco2)oc1NCc1ccco1	-0.4%	-1.8	-5.6%	-4.5	0.5%	12.6%
C=CCN1C(=O)NC(c2ccccc2)(C(F)(F)F)S/C1=C(\C#N)c1nnc(N2CCOCC2)n1-c1ccccc1 (centres undefined)	-2.2%	·	?	32.2	-4.9%	-21.1%
O=C(CSc1nnc(Cn2c(=O)sc3ccccc32)n1-c1ccccc1)NCC1CCCO1 (centres undefined)	-2.6%	-0.3	2.8%	-108.4*	-24.0%	-3.1%
CC1(C)CC(=O)C(N=Nc2ccc(Cl)cc2)=C(O)C1	0.0%	0.8	?	16.5	-14.5%	-11.4%
CC(=O)OC1CC(OC(C)=O)[C@]2(C)C(CC(=O)[C@]3(C)C2CC[C@@]2(C)C(C(=O)O)OC(=O)C4OC423)C1(C)C (some centres undefined)	1.1%	·	-0.1%	·	-5.2%	·
COC(=O)c1c(C)[nH]c(O)c1C=Nc1ccc(Oc2ccccc2)cc1	-6.0%	·	-15.3%	·	·	?
CCOC(=O)c1c(NC(=O)/C=C/C(=O)O)sc(C)c1-c1ccc(F)cc1	·	·	14.1µM*	·	·	·
COc1cccc(N2CCN(C(=O)c3cc4c(=O)n(Cc5ccco5)ccc4nc3C)CC2)c1	·	·	·	·	·	-2.8%[46 µM]
COCCNC(=O)CCN1C(=O)c2cccnc2Oc2ccc(C)cc21	·	·	·	·	·	9.3%[46 µM]
COc1ccc(CNC(=O)CCSCc2ccccc2C)cc1	3.4%	·	3.98µM*	·	·	·
Cc1ccc(-n2[nH]c(=O)c3cccnc32)cc1	-2.7%	10.9	4.2%	35.5	15.8µM*	0.9%
CO[C@H]1COC(=O)[C@H](C)NC(=O)C/C=C\[C@@H](C)[C@H](OC)COC(=O)C/C=C\[C@@H]1C	·	·	2.4%[13.5 µM]	·	·	·
COC(=O)c1ccc(NC(=O)CN2C(=O)C3C4C=CC(C4)C3C2=O)cc1 (centres undefined)	-4.5%	-7.6	3.1%	20.2	20µM*	5.3%
CC(=O)C(C(C)=O)c1c(Cl)c(O)c(O)c2c(C(=O)c3ccccc3)coc12	-5.3%	10.4	6.5%	22.2	3.16µM*	?
O=C(O)C1C2C=CC(C3CC23)C1C(=O)O (centres undefined)	3.6%	7.9	-5.5%	-26.0	-6.8%	-1.6%
COc1ccc(N2C(=O)C(=O)/C(=C(/O)c3ccc(C)cc3)C2c2cccnc2)cc1 (centres undefined)	-3.0%	·	7.94µM*	75.5	-14.8%	-10.6%
Cc1ccc(-n2ncc(C(=O)N3CCN(C4CCCCC4)CC3)c2C2CCN(C(=O)OC(C)(C)C)CC2)cc1	·	·	·	·	·	1.5%[46 µM]
COc1ccc(Oc2ncc3ncc(=O)n(C[C@H]4CCCO4)c3n2)cc1	-2.7%	·	14.1µM*	·	-16.3%	·
Clc1ccc(CN2CCCN(Cc3ccc(Cl)cc3)C2c2cc3ccccc3c3ccccc23)cc1	-6.8%[7.66 µM]	·	14.2%[13.5 µM]	·	-15.3%	·
S=C1NC(c2ccccc2)N2C(=S)NC(c3ccccc3)N12 (centres undefined)	2.8%	-3.5	12.6µM*	?	25.1µM*	10.6%
SMILES	KinaseGlo FLuc	IMPase inh	ALDH1A1 block	PNC inhibitor	HPGD inh	LMNA splice mod
Cc1ccc(OCC(=O)N2CCc3ccccc32)cc1	-8.2%	·	-8.4%	11.5	-11.9%	?
O=C(OCn1nnc2ccccc2c1=O)c1ccc2ncsc2c1	-0.2%	1.1	?	2.6	25.1µM*	?
COc1ccc(C(=O)NC=C2C(=O)OC(C)(C)OC2=O)cc1	-0.8%	·	12.6µM*	·	·	·
c1ccc2nc(-c3ccc4c(c3)OCO4)ccc2c1	-26.4%	·	?	·	·	?
CCOC(=O)CSc1nc2ccccc2c(=O)n1CCc1ccc(OC)c(OC)c1	·	·	·	·	·	-12.8%[46 µM]
N#Cc1cccc(-c2cc(NCc3cccs3)ncn2)c1	-5.3%	·	?	·	?	?
Cc1ccc(-n2c(C)cn(C(=O)c3ccccc3)c2=S)cc1	-2.0%	?	-1.0%	?	-10.6%	-7.0%
O=C(CC(c1ccco1)C1CCCCC1=O)c1ccco1 (centres undefined)	-1.2%	-9.7	25.1µM*	11.4	-0.7%	7.5%
CC(=O)OCCNc1cc(N2CCN(C)CC2)c2noc3c2c1C(=O)c1ccccc1-3	-11.0%	41.5	-2.6%	-92.6*	-12.3%	0.9%
O=C(CCCn1c2ccccc2c(=O)c2ccccc21)Nc1cccc(Cl)c1	·	-7.2	·	·	·	·
O=C(NCCN1CCOCC1)c1ccc(-n2c(=O)c(=O)[nH]c3ccccc32)cc1	-1.0%	·	3.5%	·	-14.6%	·
Cc1cc(C)cc(-n2ccnc2SCC(=O)Nc2ccc3c(c2)OCCO3)c1	1.9%	?	?	-85.4*	-10.7%	-19.0%
O=C(N/N=C/C=C/c1ccco1)c1cccnc1	-3.4%	10.4	?	37.7	-17.6%	0.7%
Cc1cc(NS(=O)(=O)c2ccc(NC(=O)C(C(C)C)N3C(=O)c4ccccc4C3=O)cc2)nc(C)n1 (centres undefined)	1.6%	2.1	-15.6%	-88.1*	-10.6%	13.4%
NNc1cc([N+](=O)[O-])cc2c1C(=O)N(Cc1ccccc1)S2=O (centres undefined)	-8.4%	·	14.1µM*	·	·	-4.1%[46 µM]
CC1(C)Cc2nc3nc(SCC(=O)NCc4ccccc4)n(-c4ccccc4)c(=O)c3cc2CO1	0.3%	3.3	3.55µM*	99.4	-7.4%	1.7%
O=C(COCc1cc(-c2ccc(F)cc2)on1)Nc1cccc(Cl)c1Cl	·	·	·	·	·	1.1%[46 µM]
CCOc1ccc(NS(=O)(=O)c2ccc3[nH]cc(C(=O)N(C)Cc4ccccc4)c(=O)c3c2)cc1	·	·	·	·	·	12.9%[46 µM]
O=C=Nc1ccc(Cc2ccc(N=C=O)cc2)cc1	·	·	4.5%	·	-3.0%	·
CC1(C)Cc2c(c(-c3ccco3)nc3n[nH]c(N)c23)CO1	-4.4%	?	25.1µM*	-9.2	?	?
